The structures appear in SMILES notation. About 83,000 compounds went through this panel and 20% of them were active in at least one assay; those are over-represented in the sample as a whole.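 Activity criterion: percent growth below 10, measured after cells in 96-well plates were exposed to a single compound concentration for 48 hours.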 A number with no mark means an inactive call. Active and inactive are the calls of the source.

Test systems include DU-145 prostate; K-562 leukemia; MALME-3M melanoma; MDA-MB-231 breast; RXF 393 renal; SF-268 CNS; SF-295 CNS; SF-539 CNS; UACC-257 melanoma; M14 melanoma.
Common to all, as to assay: NCI-60 one-dose screen, 48 h (100 = growth as untreated, 0 = no growth, -100 = all killed)
Holding throughout (settings): 10 µM unless noted

Regarding `COC(=O)c1nc(-c2ccc(C)cc2)oc1Sc1ccc(C)cc1`, the growth is 110% in the experiment with DU-145 prostate; 82% in the experiment on K-562 leukemia; 122% with MALME-3M melanoma; 96.1% with MDA-MB-231 breast; 108% in the experiment with RXF 393 renal; 103% with SF-268 CNS. Also, the growth in the experiment on SF-295 CNS is 114%; in the experiment on SF-539 CNS, 96.8%; in the experiment with UACC-257 melanoma it was 102%; with M14 melanoma it was 93.2%.
Take `Cc1ccc2c(c1)C(C)Cc1c(ncnc1-n1cnc3cc(C)ccc31)N2C` (stereo not given): the growth with DU-145 prostate was 10.9%; in the experiment with K-562 leukemia, 6.54% (active); in the experiment with MALME-3M melanoma, 76.9%; in the experiment on MDA-MB-231 breast it was 38.5%; in the experiment with RXF 393 renal, 21.3%; in the experiment on SF-268 CNS it was 25.6%. For the same compound, the growth in the experiment with SF-295 CNS is 2.2% (active); in the experiment with SF-539 CNS, 16.8%; in the experiment on UACC-257 melanoma, 25.6%; in the experiment on M14 melanoma it was 17.7%.
`CC(C)=CCc1cc(O)c(O)c2oc3cc(O)cc(O)c3c(=O)c12`: the growth with DU-145 prostate was 55.8%; in the experiment with K-562 leukemia, 67%; in the experiment on MALME-3M melanoma, 91.3%; in the experiment on MDA-MB-231 breast, 55.5%; with RXF 393 renal, 84.6%; in the experiment on SF-268 CNS it was 49.7%. Further, the growth was 77.9% in the experiment with SF-295 CNS, 64.8% in the experiment with SF-539 CNS, 98.2% in the experiment with UACC-257 melanoma and 63.9% in the experiment on M14 melanoma.
With `COc1cc(/C=C2/C=C(c3ccc(C(C)(C)C)cc3)N(CCc3ccc(S(N)(=O)=O)cc3)C2=O)cc(OC)c1OC`, the growth in the experiment with DU-145 prostate is 77.1%; in the experiment with K-562 leukemia it was 24.5%; with MALME-3M melanoma, 68.4%; in the experiment with MDA-MB-231 breast, 60.1%; in the experiment with RXF 393 renal, 12.4%; in the experiment with SF-268 CNS, 58.2%. Also, the growth was 49.4% with SF-295 CNS, 59% in the experiment on SF-539 CNS, 62.2% with UACC-257 melanoma and 36.5% with M14 melanoma.
Take `O=C(Cc1ccc(F)cc1)c1ccccc1`: the growth with DU-145 prostate was 127%; in the experiment on K-562 leukemia it was 100%; in the experiment with MALME-3M melanoma, 107%; in the experiment on MDA-MB-231 breast, 111%; with RXF 393 renal, 118%; in the experiment on SF-268 CNS, 113%. Also, the growth in the experiment on SF-295 CNS was 117%; with SF-539 CNS it was 113%; with UACC-257 melanoma, 114%; in the experiment on M14 melanoma, 105%.
Consider `CCN(C(=O)N1CCN(c2cc3c(cc2F)c(=O)c(C(=O)O)cn3C2CC2)CC1)c1nc(-c2ccccc2)cs1`, for which the growth is 27.1% in the experiment on DU-145 prostate; 13.8% with K-562 leukemia; 22.1% with MALME-3M melanoma; 5.26% (active) in the experiment with MDA-MB-231 breast; 19.7% with RXF 393 renal; 25% with SF-268 CNS. Further, the growth in the experiment with SF-295 CNS was 8.29% (active); in the experiment with SF-539 CNS, 8.47% (active); with UACC-257 melanoma it was 74.1%; in the experiment with M14 melanoma, 22.9%.
Take `Clc1ccc(Nc2nc(Nc3ccc(Cl)cc3)nc(Nc3ccc(-c4cc(-c5cccc(Cl)c5)on4)cc3)n2)cc1`: the growth in the experiment on DU-145 prostate is 110%; in the experiment on K-562 leukemia it was 85.9%; in the experiment on MALME-3M melanoma it was 128%; with MDA-MB-231 breast it was 81.3%; in the experiment with RXF 393 renal, 39.3%; with SF-268 CNS, 87.7%. For the same compound, the growth is 102% in the experiment on SF-295 CNS, 102% in the experiment with SF-539 CNS, 108% in the experiment on UACC-257 melanoma and 94.8% in the experiment on M14 melanoma.
`CN(C)C1CCN(C(=O)c2ccc(NC(=O)Nc3ccc(-c4nc(N5CCOCC5)c5cccn5n4)cc3)cc2)CC1`: the growth in the experiment with DU-145 prostate is 0.561% (active); in the experiment with K-562 leukemia it was 18.9%; with MALME-3M melanoma, -32.6% (active); in the experiment with MDA-MB-231 breast it was 0.146% (active); in the experiment on RXF 393 renal it was -30.4% (active); in the experiment with SF-268 CNS, 2.29% (active). The growth in the experiment on SF-295 CNS is -37.1% (active); in the experiment on SF-539 CNS, -39.6% (active); in the experiment on UACC-257 melanoma, -18.3% (active); with M14 melanoma it was -0.109% (active).
`C[N+]1=C(/C=C\C=C\c2ccccc2)C(C)(C)c2ccccc21`: the growth with DU-145 prostate was 48.7%; in the experiment with K-562 leukemia it was 4.69% (active); with MALME-3M melanoma, -17.8% (active); in the experiment with MDA-MB-231 breast it was 9.89% (active); in the experiment on RXF 393 renal, 38%; with SF-268 CNS it was 38.5%. Also, the growth with SF-295 CNS was 72.4%; in the experiment with SF-539 CNS, 8.59% (active); in the experiment on UACC-257 melanoma, 8.91% (active); in the experiment on M14 melanoma, 20.5%.
`N#CC1=C(N)Oc2c(sc3c(Br)cccc23)C1c1ccccn1` (stereo not given): the growth with DU-145 prostate is 51.2%; in the experiment on K-562 leukemia, 15.2%; in the experiment on MALME-3M melanoma it was 45.4%; with MDA-MB-231 breast, 59.8%; in the experiment with RXF 393 renal it was 13.5%; with SF-268 CNS, 41.5%. In addition, the growth in the experiment with SF-295 CNS is 18%; with SF-539 CNS it was 6.33% (active); with UACC-257 melanoma it was 51.1%; with M14 melanoma it was 28.1%.
For the compound `COc1ccc(-c2ccc(-c3ccc(C(=N)N)cn3)o2)cc1Cl`, the growth was 46.5% with DU-145 prostate; -40.3% (active) in the experiment with K-562 leukemia; 5.7% (active) in the experiment with MALME-3M melanoma; 4.25% (active) in the experiment with MDA-MB-231 breast; 56.6% in the experiment with RXF 393 renal; 46.5% in the experiment with SF-268 CNS. Moreover, the growth in the experiment with SF-295 CNS is 73.6%; in the experiment with SF-539 CNS, 33%; in the experiment with UACC-257 melanoma it was 77.1%; in the experiment with M14 melanoma, 31.8%.
As to `O=[N+]([O-])c1ccc2[nH]c3nccc(NCc4cccc(Cl)c4)c3c2c1`, the growth with DU-145 prostate was 64.6%; in the experiment on K-562 leukemia it was 79.4%; with MALME-3M melanoma, 46.4%; with MDA-MB-231 breast it was 80.2%; in the experiment with RXF 393 renal it was 66.4%; in the experiment on SF-268 CNS, 46.1%. The growth in the experiment with SF-295 CNS was 67.3%; in the experiment with SF-539 CNS, 71.1%; in the experiment on UACC-257 melanoma, 85.5%; in the experiment with M14 melanoma it was 83.4%.

(Values after PubChem BioAssay (NCI).)
